TDP1 block – qHTS Assay for Inhibitors of Tyrosyl-DNA Phosphodiesterase (TDP1); Tyrosyl-DNA phosphodiesterase 1 (Homo sapiens), Q9NUW8; recombinant TDP1, AlphaScreen DNA substrate cleavage; Potency, µM (top dose mostly 130 µM), most hits filed as inhibitors; 350,000 compounds, 0.28% hits; AID 485290, 2010; further: nearly all actives have a fitted effect of over 40% in size
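Enzyme-compound mixtures sat 15 min at room temperature, followed by a 5 min reaction with 15 nM final substrate and 10 min with AlphaScreen beads. Recombinant human Tdp1 was used at 1 nM final.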
Six1-Eya2 blk – qHTS Assay for Inhibitors of the Six1/Eya2 Interaction; AlphaScreen GST-Six1/His-Eya2 binding, biochemical; active compounds read low; activity change, % (no concentration beside the values); 360,000 compounds, 0.56% hits; AID 651725, 2012; in the data active means activity change below about -65%; inconclusive means mostly about -30% to -63%
Target sequence (O00167 whole entry, looked up): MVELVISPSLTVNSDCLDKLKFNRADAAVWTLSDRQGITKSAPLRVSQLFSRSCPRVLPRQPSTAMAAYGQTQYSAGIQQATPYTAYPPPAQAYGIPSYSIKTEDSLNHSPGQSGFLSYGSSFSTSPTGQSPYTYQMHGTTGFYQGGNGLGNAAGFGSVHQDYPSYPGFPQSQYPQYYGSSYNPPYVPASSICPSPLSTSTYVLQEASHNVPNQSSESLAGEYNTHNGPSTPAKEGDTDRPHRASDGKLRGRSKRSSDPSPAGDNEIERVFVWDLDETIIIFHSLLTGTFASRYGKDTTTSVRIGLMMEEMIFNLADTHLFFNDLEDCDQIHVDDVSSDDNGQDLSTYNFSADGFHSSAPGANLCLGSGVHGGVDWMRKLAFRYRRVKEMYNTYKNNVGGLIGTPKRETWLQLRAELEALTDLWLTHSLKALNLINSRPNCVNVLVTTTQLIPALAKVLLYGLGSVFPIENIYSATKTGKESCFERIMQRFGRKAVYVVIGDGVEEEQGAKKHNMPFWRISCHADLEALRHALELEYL
Target sequence (Q15475 whole entry, looked up): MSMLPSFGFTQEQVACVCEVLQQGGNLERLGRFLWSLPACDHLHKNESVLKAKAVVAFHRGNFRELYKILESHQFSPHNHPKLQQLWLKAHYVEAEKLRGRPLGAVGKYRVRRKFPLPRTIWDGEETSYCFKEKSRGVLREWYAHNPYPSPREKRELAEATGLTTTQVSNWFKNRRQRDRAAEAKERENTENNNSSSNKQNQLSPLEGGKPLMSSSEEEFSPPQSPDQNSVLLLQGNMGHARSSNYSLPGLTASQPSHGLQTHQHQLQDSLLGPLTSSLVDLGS
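Six1/Eya2 binding was read as AlphaScreen signal after compounds were pinned into GST-Six1 plus His-tagged Eya2 (5X stock 250/500 nM) in pH 8.0 Tris/NaCl/TCEP buffer, beads added, then incubated 1 h, 37 C, dark.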
DT40 TDP1 CPT – qHTS for Inhibitors of human tyrosyl-DNA phosphodiesterase 1 (TDP1): qHTS in cells in presence of CPT. Potency, µM (highest dose often 46.2 µM), usual class: inhibitors. AID 686979, 2013. 420,000 compounds, 12% hits. chicken DT40 Tdp1-/-;hTDP1 cells + 20 nM CPT, ATP luminescence, 48 h; further: nearly all actives have a fitted effect of over 55% in size
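Cell growth measured by CellTiter-Glo luminescence after a minimum 48 h, 37 C compound exposure with 20 nM CPT in Tdp1-knockout DT40 cells stably expressing hTDP1, seeded 400/well; qHTS titration format.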
CtBP-E1A blk – qHTS Assay for Inhibitors of the CtBP/E1A Interaction. CtBP / adenovirus E1A interaction (AlphaScreen). AlphaScreen GST-E1A/His-CtBP binding, 1536-well; active compounds read low. 340,000 compounds, 0.49% hits. AID 651724, 2012. activity change, % (concentration not given with the values); in the data active means activity change below about -65%; inconclusive means mostly about -30% to -63%
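Steps: dispense buffer (Tris pH 8.0, NaCl 300 mM, TCEP 1 mM, BSA, Tween 20); add 5X protein mix (GST-E1A, His-CtBP, 125 nM each); pin 23 nL compound; 2 h at 37 °C, dark; add 5X beads (50 ug/mL); 1 h; read.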
DT40 TDP1 no CPT – qHTS for Inhibitors of human tyrosyl-DNA phosphodiesterase 1 (TDP1): qHTS in cells in absence of CPT. DT40 Tdp1-/- hTDP1 cells, no CPT, ATP luminescence, 48 h. Potency, µM (series often up to 46.2 µM), actives largely listed as inhibitors. 420,000 compounds, 15% hits; further: nearly all actives have a fitted effect of over 55% in size
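DT40 Tdp1-/-;hTDP1 cells, no CPT (DMSO vehicle only), 400 cells/well; compounds pin-transferred; ≥48 hr, 37 °C; CellTiter-Glo 30 min RT dark, luminescence read.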
IL1B secr inh – qHTS for Inhibitors of Inflammasome Signaling: IL-1-beta AlphaLISA Primary Screen; THP-1 LPS/ATP IL-1B secretion, AlphaLISA, 16 h; active compounds read low; activity change, % at 57.5 µM; 360,000 compounds, 4.7% hits; AID 743279, 2014; in the data active means activity change below about -50%; inconclusive means mostly about -30% to -49%
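THP-1 cells pretreated 1 hr with compounds (up to 57.5 uM final), then stimulated with LPS (250 ng/mL final) plus ATP (1.25 mM final); secreted IL-1B measured by AlphaLISA after 16 hr, decreased signal indicating inhibition.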
A number is an active result; - = inactive; ? = inconclusive; . = no result shown; [ ] = remark or other dose. Compounds with a hit are over-represented: about 18% of the library has one in this group of screens. Unless noted, the call rests on the fitted dose curve; in most records, active means well fitted curve in the direction sought with a large enough effect; inconclusive means small, poorly fitted or top-dose-only effect, or another doubt; inactive means no such curve, though single readings can be large; an effect the other way counts as inactive or inconclusive.

SMILES	TDP1 block	Six1-Eya2 blk	DT40 TDP1 CPT	CtBP-E1A blk	DT40 TDP1 no CPT	IL1B secr inh
Cc1nccn1CCCN1C(=O)OC2(CCCCC2)C1(C)O (configuration not stated)	-	-	?	-	21µM	-
C[N+]1(CCn2ccc3ccccc32)CCCCC1	-	-	-	.	-	-
O=C(NCc1ccccc1)c1ccc(Oc2ccc(C(=O)NCc3ccccc3)cc2)cc1	-	-	?	-	16µM	-
COc1ccc(CCn2c(C)ccc2C)cc1OC	-	.	.	.	.	.
COc1ccc(OC)c(S(=O)(=O)N2CCC(C(=O)Nc3ccc(C)c(C)c3)CC2)c1	-	-	16µM	-	21µM	-
COc1ccc(S(=O)(=O)N2CCCCCC2)cc1NC(=O)Cc1ccccc1F	.	-	?	-	?	-
Cc1ccc(-c2cn3c(n2)sc2cc(C(=O)NCc4cccs4)ccc23)cc1	-	.	14.6µM	.	20.6µM	.
CCCCCCc1cc2cc(S(=O)(=O)c3ccc(F)c(Cl)c3)c(=O)oc2cc1O	-	-	5.8µM	-	7.31µM	-51.2
Clc1ccc2nc(N3CCNCC3)nc(-c3ccccc3)c2c1	-	-	18µM	-	9.2µM	-95
O=C(COc1coc(CN2CCN(c3ccccc3)CC2)cc1=O)Nc1cccc(F)c1	-	-	-	-	-	-
N#C/C(=C\c1ccc(O)c(O)c1)C(=O)N1CCc2ccccc21	.	-	?	-	20.6µM	-
Cc1ccc(C(=O)CSc2nc(C)cc(C)c2C(N)=O)cc1	-	-	?	-	?	-52
O=C(Nc1ccc(Cl)cc1)Nc1ccccc1CC[N+](=O)[O-]	-	-	13µM	-	?	-
CCOc1ccc(N2CC(C(=O)Nc3ccc(S(=O)(=O)N4CCOCC4)cc3)CC2=O)cc1 (configuration not stated)	-	-	-	-	-	-
Nc1nonc1C(=O)NCCNCc1cc(Br)ccc1OCc1ccc(F)cc1	-	-	10µM	-	10µM	-65
Cc1cc(C)cc(NC(=O)Nc2nnc(N(C)C3CCCCC3)s2)c1	-	.	14.6µM	.	?	.
O=C1[C@@H]2[C@H]3CC[C@H](C3)[C@@H]2C(=O)N1CCCCN1CCN(c2ncccn2)CC1	.	.	-	.	-	.
CCOc1ccc(NC(=O)c2ccc(S(=O)(=O)N3CCOCC3)cc2)cc1	-	-	-	-	-	-
COC(=O)c1ccc(NC(=O)CSC2=NCCN2)cc1	.	-	?	-	15µM	-53
COc1cc2cc(C)nc(Cc3cccc4ccccc34)c2cc1OC	-	-	15µM	-	23µM	-
Cc1ccc(NC2=NCC(Cc3ccc(Br)cc3)S2)cc1 (configuration not stated)	-	-	?	-	?	-96
CCOc1nc(S(=O)(=O)c2ccc(C)cc2)c(Cl)s1	-	-	?	-	?	-
COc1ccc(/C=C/C(=O)NCC(=O)n2nc(C)cc2C)cc1	-	-	-	.	-	-
Cc1ccc(NC(=S)N/N=C2/CCCCc3ccccc32)cc1	.	-	?	?	?	-
CN1CCN(C2CN(C3CCCC3)S(=O)(=O)C2)CC1 (configuration not stated)	.	-	-	-	-	-
SMILES	TDP1 block	Six1-Eya2 blk	DT40 TDP1 CPT	CtBP-E1A blk	DT40 TDP1 no CPT	IL1B secr inh
Cc1nc(SCC(=O)NC(=O)NCc2ccco2)nc(C)c1C	-	-	-	-	-	-
O=C(COC(=O)c1ccc(Cl)cc1[N+](=O)[O-])NC(=O)c1ccccc1	-	-	-	-	-	-
O=C1Cc2cc(S(=O)(=O)Nc3cccc([N+](=O)[O-])c3)cc3c2N1CCC3	-	-	-	-	-	-
CC(=O)c1c(C)[nH]c(C(=O)OCC(=O)Nc2ccc3c(c2)OCCO3)c1C	-	-	?	-	21µM	-
COc1ccc(C)cc1S(=O)(=O)N(C)CC(=O)NC1CCCCCC1	-	-	-	-	-	-
CCNc1ncc2nc(-c3cc(F)cc(F)c3)c(=O)n(-c3ccc(OC)cc3)c2n1	.	.	-	.	-	.
CC(C)NC(=O)C1CCN(Cc2cccc(Oc3ccccc3)c2)CC1	.	-	-	-	-	-
O=S(CC(O)(c1ccccc1)c1ccccc1)CC(O)(c1ccccc1)c1ccccc1	.	-	18µM	-	18µM	-
O=C(Oc1cccc(OC(=O)c2ccco2)c1)c1ccco1	.	-	-	.	-	-
N/C(=N\OC(=O)c1ccc(Cl)cc1)c1ccccn1	-	-	-	-	-	-
COc1cc(CNc2ccc(N3CCN(C(C)=O)CC3)cc2)ccc1OCc1ccc(F)cc1	-	?	?	?	16µM	-

High-throughput results from PubChem BioAssay.
